Where a name gives a salt, the structure may show the parent alone. ± gives the standard deviation of the averaged measurements.
How the values were obtained:
Assay in all cases: growth (OD600 after 10 h); higher = more growth (less inhibition)
[1] = test system: E. coli TESEC Alr+ wild-type control; conditions: compound 0.1 mM; raw OD600 reference: median of DMSO wells 0.241, cell-free background 0.041
Protocol: (§1)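 TESEC Mtb Alr E. coli, or the Alr+ wild-type control, in 384-well plates with Prestwick library compounds at 0.1 mM and 1% DMSO, across arabinose induction levels of 1E3 to 1E7 nM. Growth is read as OD600 after 10 h at 37 °C in triplicate biological replicates.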

E. coli TESEC Mtb Alr [2] = conditions: compound 0.1 mM
Protocol: as §1

E. coli TESEC Mtb Asd = conditions: compound 0.1 mM
Protocol: (§2)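 TESEC E. coli strains in which the native enzyme is deleted and replaced by arabinose-inducible Mtb Asd, DapB, CysH or TrpD, each grown in its selective medium. Strains were screened against the Prestwick library at 0.1 mM and 1% DMSO in 384-well format at low and high arabinose induction. Growth is read as OD600 after 10 h in triplicate.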

E. coli TESEC Mtb Alr [3] = conditions: compound 0.1 mM; remark: listed apart in the source
Protocol: (§3)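 TESEC Mtb Alr E. coli (ΔaraC ΔtolC ΔentC Δalr ΔdadX, arabinose-inducible Mtb Alr) or the Alr+ wild-type control strain, grown in defined M9-fructose medium without D-alanine in 96-well plates with Prestwick library compounds at 0.1 mM and 1% DMSO. Low Alr induction is 0.1 µM arabinose and high induction is 10 mM arabinose.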

E. coli TESEC Mtb DapB = conditions: compound 0.1 mM
Protocol: as §2

[4] = test system: E. coli TESEC Alr+ wild-type control; conditions: compound 0.1 mM; raw OD600 reference: median of DMSO wells 0.49, cell-free background 0.052
Protocol: as §3

[5] = arabinose 1000 nM, raw OD600 reference: median of DMSO wells 0.294, cell-free background 0.041
[6] = arabinose 10000 nM, raw OD600 reference: median of DMSO wells 0.264, cell-free background 0.041
[7] = arabinose 100000 nM, raw OD600 reference: median of DMSO wells 0.201, cell-free background 0.041
[8] = arabinose 1000000 nM, raw OD600 reference: median of DMSO wells 0.193, cell-free background 0.041
[9] = arabinose 10000000 nM, raw OD600 reference: median of DMSO wells 0.146, cell-free background 0.041
[10] = arabinose induction (level): High, raw OD600 reference: median of DMSO wells 0.331, cell-free background 0.041
[11] = arabinose induction (level): Low, raw OD600 reference: median of DMSO wells 0.417, cell-free background 0.041
[12] = arabinose 100 nM, raw OD600 reference: median of DMSO wells 0.413, cell-free background 0.052
[13] = arabinose 10000000 nM, raw OD600 reference: median of DMSO wells […], cell-free background 0.052
[14] = arabinose induction (level): High, raw OD600 reference: median of DMSO wells […], cell-free background 0.041
[15] = arabinose induction (level): Low, raw OD600 reference: median of DMSO wells 0.227, cell-free background 0.041

Structure (SMILES)	growth [1]	growth (E. coli TESEC Mtb Alr [2]; [5])	growth (E. coli TESEC Mtb Alr [2]; [6])	growth (E. coli TESEC Mtb Alr [2]; [7])	growth (E. coli TESEC Mtb Alr [2]; [8])	growth (E. coli TESEC Mtb Alr [2]; [9])	growth (E. coli TESEC Mtb Asd; [10])	growth (E. coli TESEC Mtb Asd; [11])	growth (E. coli TESEC Mtb Alr [3]; [12])	growth (E. coli TESEC Mtb Alr [3]; [13])	growth (E. coli TESEC Mtb DapB; [14])	growth (E. coli TESEC Mtb DapB; [15])	growth [4]
CC1C=CC=CCCC=CC=CC=CC=CC(OC2OC(C)C(O)C(N)C2O)CC2OC(O)(CC(O)C(O)CCC(O)CC(O)CC(O)CC(=O)OC(C)C(C)C1O)CC(O)C2C(=O)O (stereo not drawn) [Nystatine]	0.297 ± 0.0097	0.307 ± 0.025	0.2338 ± 0.0013	0.345 ± 0.014	0.1538 ± 0.0011	0.188 ± 0.0066	0.23 ± 0.021	0.256 ± 0.023	0.431 ± 0.0073	0.345 ± 0.016	–	–	–
CC(Cc1ccccc1)NCCC(c1ccccc1)c1ccccc1 (stereo not drawn) [Prenylamine lactate]	0.04013 ± 0.00032	0.03927 ± 0.00035	0.0394 ± 0.0001	0.0405 ± 0.001	0.0393	0.0397 ± 0.00052	0.0468 ± 0.00058	0.0471 ± 0.00089	0.276 ± 0.19	0.0499 ± 0.00064	–	–	–
O=C(O)CCCc1ccc(N(CCCl)CCCl)cc1 [Chlorambucil]	0.2478 ± 0.002	–	–	–	–	–	0.258 ± 0.086	0.288 ± 0.096	0.429 ± 0.0069	0.326 ± 0.016	0.209 ± 0.023	0.259 ± 0.023	0.537 ± 0.095
O=[N+]([O-])O[C@H]1CO[C@H]2[C@@H]1OC[C@H]2O[N+](=O)[O-] [Isosorbide dinitrate]	0.243 ± 0.013	–	–	–	–	–	0.476 ± 0.013	0.419 ± 0.07	0.4084 ± 0.0022	0.343 ± 0.014	0.213 ± 0.012	0.27 ± 0.03	–
CCNCC(O)c1cccc(O)c1 (stereo not drawn) [Etilefrine hydrochloride]	0.247 ± 0.0026	0.3085 ± 0.0027	0.261 ± 0.012	0.188 ± 0.018	0.193 ± 0.0032	0.134 ± 0.0026	0.211 ± 0.025	0.367 ± 0.035	0.409 ± 0.015	0.345 ± 0.023	–	–	–
COc1ccc(C(=O)N2CCCC2=O)cc1 [Aniracetam]	0.25 ± 0.0051	0.3088 ± 0.0018	0.246 ± 0.01	0.236 ± 0.021	0.172 ± 0.0084	0.167 ± 0.0026	0.235 ± 0.057	0.309 ± 0.058	0.405 ± 0.011	0.343 ± 0.012	–	–	–
C[C@]12C/C(=C/O)C(=O)C[C@@H]1CC[C@@H]1[C@@H]2CC[C@@]2(C)[C@H]1CC[C@]2(C)O [Oxymetholone]	0.162 ± 0.002	–	–	–	–	–	0.124 ± 0.0085	0.226 ± 0.043	0.379 ± 0.019	0.252 ± 0.004	0.158 ± 0.013	0.194 ± 0.019	0.462 ± 0.01
CC(C)(C)NCC(O)c1cc(Cl)c(N)c(Cl)c1 (stereo not drawn) [Clenbuterol hydrochloride]	0.226 ± 0.0046	0.292 ± 0.0084	0.246 ± 0.005	0.252 ± 0.011	0.215 ± 0.005	0.157 ± 0.0026	0.35 ± 0.0059	0.231 ± 0.031	0.398 ± 0.011	0.355 ± 0.024	–	–	–
C[C@]12Cc3c[nH]nc3C[C@@H]1CC[C@@H]1[C@@H]2CC[C@@]2(C)[C@H]1CC[C@]2(C)O [Stanozolol]	0.184 ± 0.0086	0.256 ± 0.0051	0.245 ± 0.0053	0.169 ± 0.023	0.141 ± 0.0057	0.139 ± 0.0021	0.157 ± 0.011	0.271 ± 0.051	0.409 ± 0.0083	0.278 ± 0.018	–	–	–
O=c1[nH]oc2c1CCNC2 [THIP Hydrochloride]	0.26 ± 0.0053	–	–	–	–	–	0.262 ± 0.035	0.433 ± 0.04	0.41 ± 0.013	0.349 ± 0.018	0.2018 ± 0.0015	0.238 ± 0.014	0.539 ± 0.087
C[N+]12CCC(CC1)C(OC(=O)C(O)(c1ccccc1)c1ccccc1)C2 (stereo not drawn) [Clidinium bromide]	0.239 ± 0.0044	0.326 ± 0.011	0.273 ± 0.0033	0.175 ± 0.03	0.187 ± 0.01	0.132 ± 0.0086	0.288 ± 0.035	0.453 ± 0.034	0.406 ± 0.015	0.353 ± 0.019	–	–	–
CN1[C@@H]2CC[C@H]1C[C@@H](OC(=O)[C@H](CO)c1ccccc1)C2 [Hyoscyamine (L)]	0.243 ± 0.0078	–	–	–	–	–	0.317 ± 0.073	0.377 ± 0.074	0.415 ± 0.02	0.34 ± 0.02	0.191 ± 0.014	0.29 ± 0.023	–
CN1[C@@H]2CC[C@H]1C[C@@H](OC(=O)C(CO)c1ccccc1)C2 (stereo partly drawn) [Atropine sulfate monohydrate]	0.234 ± 0.0026	–	–	–	–	–	0.339 ± 0.053	0.421 ± 0.081	0.41 ± 0.019	0.357 ± 0.014	–	–	–
CC(CCc1ccccc1)NC(C)C(O)c1ccc(O)cc1 (stereo not drawn) [Nylidrin]	0.215 ± 0.0087	–	–	–	–	–	0.351 ± 0.062	0.495 ± 0.048	0.404 ± 0.014	0.316 ± 0.013	–	–	–
Clc1ccc(C(OCCN2CCCCC2)c2ccccc2)cc1 (stereo not drawn) [Cloperastine hydrochloride]	0.186 ± 0.0072	–	–	–	–	–	0.113 ± 0.002	0.154 ± 0.0084	0.4058 ± 0.0039	0.147 ± 0.085	–	–	–
C[N+]1(C)CCCC(OC(=O)C(O)(c2ccccc2)c2ccccc2)C1 (stereo not drawn) [Mepenzolate bromide]	0.235 ± 0.006	0.307 ± 0.016	0.258 ± 0.0015	0.203 ± 0.022	0.179 ± 0.0065	0.137 ± 0.0056	0.307 ± 0.038	0.461 ± 0.02	0.405 ± 0.0053	0.345 ± 0.014	–	–	–
CC(=O)OCC1=C(C(=O)O)N2C(=O)[C@@H](N)[C@H]2SC1 [Cephalosporanic acid, 7-amino]	0.254 ± 0.0055	0.295 ± 0.011	0.269 ± 0.008	0.22 ± 0.023	0.205 ± 0.011	0.151 ± 0.0034	0.273 ± 0.018	0.402 ± 0.086	0.408 ± 0.013	0.356 ± 0.011	–	–	–
CN1C(=O)CCS(=O)(=O)C1c1ccc(Cl)cc1 (stereo not drawn) [Chlormezanone]	0.244 ± 0.0034	0.298 ± 0.018	0.256 ± 0.0031	0.256 ± 0.012	0.188 ± 0.013	0.146 ± 0.005	0.328 ± 0.08	0.407 ± 0.066	0.408 ± 0.011	0.367 ± 0.0068	–	–	–

Reference: the supplement of paper PMC9262897, “Low-cost anti-mycobacterial drug discovery using engineered E. coli” (Nature Communications, 2022)
